MEKK2wt PB1 HTS: raises or lowers MEK5 binding to wildtype human MEKK2 PB1 domain; AID 1531; binding response (% of control), % at 10 µM; 1.1% of 290,000 active; Q9Y2U5; bead flow cytometry, Alexa488-MEK5 binding to MEKK2 WT; actives lie on both sides; in the data active = binding response below about 67% or above about 130%
SKN-1 block: blocks SKN-1 activity in C. elegans. C. elegans VP596 Pgst-4::GFP/RFP ratio, acrylamide-induced, 24 h. inhibition, % at 21.8 µM. 0.49% of 360,000 active;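 active = interference check ratio from 0.5 to 1.5 plus GFP to RFP signal ratio inhibition reaching or exceeding a fixed threshold, cut at about 30% in these data, passing the limit was not always enough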
MEKK2mut PB1 HTS: signal of MEK5 binding to mutant human MEKK2 PB1 domain | 0.35% of 290,000 active | bead flow cytometry, Alexa488-MEK5 binding to MEKK2 mutant | percent response, % at 10 µM | AID 1530; in the data active = percent response above about 24%, passing the limit was not always enough
MEKK3 PB1 HTS: MEKK3-MEK5 PB1 interaction, increase or decrease; Q99759; bead-based flow cytometry, Alexa488-MEK5 binding to MEKK3; actives lie on both sides; 0 = blocked by unlabeled MEK5, 100 = vehicle; binding response (% of control), % at 10 µM; 1.4% of 290,000 active; AID 1529;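 active = binding response more than 3 SD above or below the average of its plate-row segment, actives on both sides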;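 also: Alexa488 bead fluorescence after subtracting the streptavidin-only scavenger bead signal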
Target sequence (Q99759 whole entry, looked up): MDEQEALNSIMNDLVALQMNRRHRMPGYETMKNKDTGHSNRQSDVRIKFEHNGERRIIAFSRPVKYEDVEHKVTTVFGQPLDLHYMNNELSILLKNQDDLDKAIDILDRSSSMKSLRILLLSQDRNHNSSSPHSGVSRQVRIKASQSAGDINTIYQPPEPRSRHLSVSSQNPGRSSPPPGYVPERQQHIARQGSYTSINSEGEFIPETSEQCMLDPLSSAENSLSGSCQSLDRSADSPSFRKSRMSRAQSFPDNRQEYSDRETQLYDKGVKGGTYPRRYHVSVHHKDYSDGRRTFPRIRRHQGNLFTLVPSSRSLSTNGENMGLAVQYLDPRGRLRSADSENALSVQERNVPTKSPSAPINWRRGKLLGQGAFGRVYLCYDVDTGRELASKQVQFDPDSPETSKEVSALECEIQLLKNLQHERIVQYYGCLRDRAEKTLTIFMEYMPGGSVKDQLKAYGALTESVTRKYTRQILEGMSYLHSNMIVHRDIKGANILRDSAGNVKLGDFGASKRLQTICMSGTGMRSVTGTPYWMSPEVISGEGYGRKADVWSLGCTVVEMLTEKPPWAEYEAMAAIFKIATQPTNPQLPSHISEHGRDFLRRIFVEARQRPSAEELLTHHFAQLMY
CendR NRP1 mod: NRP-1/CendR interaction modulation; O14786; FAM-RPARPAR peptide binding to NRP-1, fluorescence polarization; inhibition, % at 25 µM; 0.85% of 360,000 active; AID 602438;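 active = inhibition or corrected inhibition above about 18%, plus a signal ratio from 0.5 to 1.5, limit read from the data, passing the limit was not always enough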
MEKK2wt confirm: raises or lowers MEK5 binding to wildtype human MEKK2, retest; shares compounds with MEKK3 PB1 HTS; binding response (% of control), % at 10 µM; bead flow cytometry, Alexa488-MEK5 binding to MEKK2 WT; actives lie on both sides; 2.4% of 5,900 active; in the data active = binding response below about 16% or above about 210%; inactive = in between
MEKK2mut-MEK5: signal of MEK5 binding to mutant human MEKK2, retest | shares compounds with MEKK3 PB1 HTS | bead flow cytometry, Alexa488-MEK5 binding to MEKK2 mutant | percent response, % at 10 µM | 2% of 5,900 active | AID 1893; in the data active = percent response mostly above about 71%, no sharp cut-off; inactive = mostly below about 38%;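 also: higher means compound restores mutant binding toward wildtype level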
MEKK3 confirm: MEKK3-MEK5 PB1 inhibition, single concentration confirmation; shares compounds with MEKK3 PB1 HTS; bead flow cytometry, Alexa488-MEK5 binding to MEKK3; stronger effect = lower value; binding response (% of control), % at 10 µM; 1.8% of 5,900 active; AID 1894;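 active = binding response below 72% of control, or above a set upper limit, though filed actives all read lower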;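 also: 100% = DMSO only wells and 0% = binding blocked by excess unlabeled MEK5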
An asterisk follows results filed as active; / = no result shown; + = active, no number; [ ] = another dose, or the depositor's remark. This is a sample that favours compounds with a hit; in the whole collection about 3.2% have one here.

SMILES	MEKK2wt PB1 HTS	SKN-1 block	MEKK2mut PB1 HTS	MEKK3 PB1 HTS	CendR NRP1 mod	MEKK2wt confirm	MEKK2mut-MEK5	MEKK3 confirm
CC1(C)CC(=O)C=C(c2ccccc2-c2ccc(S(C)(=O)=O)cc2)C1=O	/	-1	/	/	2	/	/	/
OC[C@H]1O[C@H](OC[C@H]2OC(O)[C@H](O)[C@@H](O)[C@@H]2O)[C@H](O)[C@@H](O)[C@@H]1O (stereo partly drawn)	/	-14	/	/	-1	/	/	/
CCN1CCN(CCNC(=O)CCc2c(C)c3c(C)nn(-c4ccccc4)c3n(C)c2=O)CC1	115	9	5	95	14	/	/	/
O=C(O)CN1C(=O)NC2(CCc3ccccc32)C1=O (stereo not drawn)	95	1	-5	91	16	/	/	/
O=C(NCc1ccon1)C1CCC(=O)N(CCc2cccc(F)c2)C1 (stereo not drawn)	100	-12	2	101	2	/	/	/
CCOC(=O)c1c(O)c2cc(Cl)ccc2n(CC)c1=O	101	5	-1	97	-5	/	/	/
CN(C)C(CNc1ccc(C(F)(F)F)cc1[N+](=O)[O-])c1ccccc1 (stereo not drawn)	111	6	3	102	-16	/	/	/
COc1ccc(N2CCN(C(=O)CSc3nnc4c(C)cc5ccc(C)c(C)c5n34)CC2)cc1	51	22	-21	36*[inhibitor]	-3	98	-2	96
CCOc1cc(NC(=S)NCC2CCCO2)c(OCC)cc1NC(=O)c1ccc(OC)cc1 (stereo not drawn)	106	-9	1	130*	-8	96	-1	103
O=S1(=O)C[C@@H](N2CCC(Cc3ccccc3)CC2)[C@H](COCc2ccccc2)N1	/	-6	/	/	4	/	/	/
CCCCNCC(=O)Nc1sc(C)c(C)c1C(=O)OCC	102	6	-2	79*[inhibitor]	-10	108	8	108
CCCC(C)NC(=O)COc1ccc(Sc2ccc(OCC(=O)NC(C)CCC)cc2)cc1 (stereo not drawn)	104	6	0	137*	-14	100	-3	96
CC(C)(C)OC(=O)N1CCC(NC(=O)c2ncn(Cc3ccccc3)c2C(=O)NC2CCN(C(=O)OC(C)(C)C)CC2)CC1	/	-22	/	/	-1	/	/	/
CCOc1ccc(-n2c(SCc3ccc([N+](=O)[O-])cc3)nnc2-c2ccc(OC)cc2)cc1	102	-4	0	143*	-13	99	-2	103
Cc1ccc(/C=C/C(=O)Nc2ccc(S(N)(=O)=O)cc2)o1	91	-6	2	105	-12	/	/	/
Cc1ccc(C)c(OCC(=O)Nc2ccc(S(=O)(=O)Nc3ccccn3)cc2)c1	102	10	-1	134*	-5	108	4	105
CC(C)CC1NC(=O)N(CCCCN2C(=O)c3ccccc3C2=O)C1=O (stereo not drawn)	121	-7	4	135*	4	107	9	109
CCCNC(=S)NC1CC2CCC(C1)N2Cc1ccccc1 (stereo not drawn)	88	11	-11	82*[inhibitor]	5	101	1	98
CN(C)C(=O)c1ccc(-c2cc3onc(-c4ccccc4)c3c(=O)n2C)cc1	/	19	/	/	15	/	/	/
Cc1ccc(CN2C3CCCC2CC(NC(=O)c2ccc(C)cc2)C3)cc1 (stereo not drawn)	200*	-8	52*	144*	9	116	18	101
CCOc1ccccc1NC(=O)NC1CCN(CC(=O)Nc2ccc3c(c2)OCCO3)CC1	82	8	-7	75*[inhibitor]	-4	101	4	103
Cc1coc2c1C(=O)C(=O)c1c-2ccc2c(C)cccc12	138*	-4	1	120	16	101	1	107
COc1cccc(C2=NO[C@@H]3C(=O)N(Cc4ccccc4)C(=O)[C@H]23)c1OC	116	0	7	128*	23	96	-4	98
C[C@@H](NC(=O)c1[nH]cnc1C(=O)Nc1ccc(Cl)cc1)c1ccccc1	/	-5	/	/	17	/	/	/
Cc1ccc(SCCC(=O)NCC2CCCO2)cc1 (stereo not drawn)	1.0*[inhibitor]	7	-39	2.0*[inhibitor]	6	96	1	102
SMILES	MEKK2wt PB1 HTS	SKN-1 block	MEKK2mut PB1 HTS	MEKK3 PB1 HTS	CendR NRP1 mod	MEKK2wt confirm	MEKK2mut-MEK5	MEKK3 confirm
Cc1noc(/C=C/c2cccs2)c1S(=O)(=O)N1CCC(C(=O)NCCCN2CCC(C)CC2)CC1	186*	2	57*	106	-33	115	7	103
COC(=O)C[C@@H]1CC[C@@H](NS(=O)(=O)c2ccc(OC)cc2)[C@@H](CO)O1	/	4	/	/	8	/	/	/
CC1(C)Nc2ccc(O)cc2-c2c1ssc2=S	104	2	14	106	15	/	/	/
CCc1ccc(CNCc2ccc(OCC(O)CN(C)Cc3ccccc3)cc2)nc1 (stereo not drawn)	170*	13	59*	105	2	148	28	109
COCCN(C(=O)COC(=O)/C=C/c1ccc2c(c1)OCO2)c1c(N)n(Cc2ccccc2)c(=O)[nH]c1=O	/	5	/	/	11	/	/	/
CN1CCN(CC(=O)Nc2nc(-c3c[nH]c4ccccc34)cs2)CC1	145*	4	29	102	-14	161	45	93
CCCCCCCCn1ccc(=N)cc1	98	1	3	101	-4	/	/	/
Fc1ccc(CNC(=S)NC2CCCCC2)cc1	99	-9	0	99	2	/	/	/
Cc1cccc(NC(=O)c2cc[n+]([O-])cc2)c1C	96	-3	-5	100	1	/	/	/
C=CCN(c1ccccc1OC)S(=O)(=O)c1cccc(C(=O)NCC(c2ccc(OC)cc2)N2CCCC2)c1 (stereo not drawn)	/	-2	/	/	-27	/	/	/
CCCC(=O)NCn1nnc(-c2ccc(Cl)cc2)n1	94	-3	+	221*	-6	102	1	103
CS(=O)(=O)c1ccc(CNC(=O)C2(C(F)(F)F)CC(CCCO)CCCO2)cc1 (stereo not drawn)	93	/	-3	90	/	/	/	/
Cc1ccc(-c2nc3c(Cl)cc(C(F)(F)F)cn3c2Cc2ccccc2)cc1	/	13	/	/	-13	/	/	/
COc1ccc(C)cc1Nc1n[n+](-c2ccccc2)c(-c2ccc(OC)c(OC)c2OC)s1	149*	-10	12	94	3	144	26	106
Cn1c(SCc2nc3ccccc3n2CCO)nc2ccccc21	125	13	7	125*	4	105	1	104
COc1ccccc1OCCNc1ccc(S(=O)(=O)N2CCCC2)cn1	/	7	/	/	-5	/	/	/
O=C(Cc1ccccc1)Nc1ccc(S(=O)(=O)N2CCOCC2)cc1	98	3	2	100	5	/	/	/
COc1ccccc1NCC(=O)N/N=C/C=C/c1ccccc1	96	7	3	70*[inhibitor]	-5	99	-3	99

Screening data: PubChem BioAssay, several laboratories
